Laboratory results as given in PubChem BioAssay AID488862 (Broad Institute, 2010).
About 1,200 (0.35%) of roughly 340,000 compounds were called active. No stated cut-off is given here; in the data, active means inhibition above about 52%; inactive means the rest. For the sample, actives were picked, then their nearest neighbours and some compounds at random.

Test: suppresses PrP 5' UTR mRNA reporter expression (AID 488862); further: 0 = median of the neutral control wells
Settings: cell-based PrP 5' UTR mRNA reporter, plate reader; stronger effect = higher value; concentration not given here

| SMILES | inhibition |
| --- | --- |
| O=C(C(=O)N1CCc2ccccc2C1)c1c[nH]c2ccccc12 | -13.2% (inactive) |
| CC(C)(C)c1nc2ccccc2c(=O)n1N1C(=O)c2ccccc2C1=O | -7.16% (inactive) |
| CCC(C)Cn1c(O)cc2nn(-c3nc4ccccc4s3)c(=O)c-2c1C (stereo unspecified) | 92.2% (active) |
| O=C(c1cc2ccccc2o1)N1CCN(Cc2ccccc2)CC1 | -15% (inactive) |
| Cc1ccc(C(=O)N/C(=C\c2ccc(F)cc2)C(=O)NCCN2CCOCC2)cc1 | -18.5% (inactive) |
| CS(=O)(=O)N(CC(=O)N1CCCCCC1)c1cccc(Cl)c1Cl | -24.3% (inactive) |
| CN(C)CCN(C(=O)C1CCCCC1)c1nc2cc3c(cc2s1)OCO3 | -8.29% (inactive) |
| COc1ccc(CCC(=O)Nc2ccc(Cl)c(S(=O)(=O)N3CCOCC3)c2)cc1OC | -6.15% (inactive) |
| Cc1ccc(-c2cccc([C@H]3[C@@H]4C=CC[C@@H](C)[C@@H]4C(=O)N3Cc3ccccc3)c2)cc1 | 61.8% (active) |
| CCCc1ccc(OCC(O)CN2CCN(C(=O)OCC)CC2)cc1 (stereo unspecified) | -12.3% (inactive) |
| CCCCSCCCNC(=O)C1CCC(CNS(=O)(=O)c2ccc(NC(C)=O)cc2)CC1 (stereo unspecified) | -21.5% (inactive) |
| CC[n+]1c(C)n(-c2ccccc2)c2ccc(NC(C)=O)cc21 | -45% (inactive) |
| CC(C)C(C)NC(=O)COc1nc2ccccc2nc1N(C)C1CCCCC1 (stereo unspecified) | -28.4% (inactive) |
| COc1ccc(OC)c(Cc2nnc(CCC(=O)NC3CCCC3)o2)c1 | 0.259% (inactive) |
| COC(=O)C1C(=O)c2c([nH]c(C(=O)OCCSC)c2C)CC1C (stereo unspecified) | -51.7% (inactive) |
| CC(C)(C)c1ccc(Oc2ccc(N)cc2)cc1 | 64.6% (active) |
| CCCCn1c(N)c(N(CC(C)C)C(=O)c2cnc(C)cn2)c(=O)[nH]c1=O | -37.8% (inactive) |
| Cc1ccccc1N1C(=O)C2ON(c3ccccc3)C(c3ccncc3)C2C1=O (stereo unspecified) | -40.3% (inactive) |
| Cc1ccc(C)c(NC(=O)COC(=O)c2nn(C)c(=O)c3ccccc23)c1 | -7.85% (inactive) |
| COc1ccc(C(=O)Nc2ccccc2C(=O)N/N=C/c2ccc(O)c(OC)c2)cc1 | 80.5% (active) |
| Brc1ccc2ncnc(NCc3cccnc3)c2c1 | 12.1% (inactive) |
| Nc1ccc(OCC(O)C[n+]2ccc(CCS(=O)(=O)[O-])cc2)cc1 (stereo unspecified) | 78.9% (active) |
| COc1ccc(C2=Nn3c(nnc3-c3ccccc3OC)SC2)cc1OC1CCCC1 | 63.8% (active) |
| Cc1ccc(C(=O)Nc2nc3ccc(Cl)cc3s2)o1 | -73.3% (inactive) |
| Cc1c(CN2CCCC(C(=O)c3cccc(Cl)c3)C2)c(=O)n(-c2ccccc2)n1C (stereo unspecified) | -12.1% (inactive) |
| CCCS(=O)(=O)N1CCN(C(=O)c2cccs2)CC1 | -11% (inactive) |
